Screening data as filed in PubChem BioAssay.
ELG1 DNA repair = qHTS screen for small molecules that inhibit ELG1-dependent DNA repair in human embryonic kidney (HEK293T) cells expressing luciferase-tagged ELG1; Potency, µM (doses to about 46.1 µM), inactives show at the top dose activity change, negative = inhibition, most hits filed as inhibitors; HEK293T ELG1-luciferase reporter, luminescence, 16 h; DNA damage induced by 5-fluorouridine; hit rate 2.3% among 330,000; AID 504467, 2011; note: potency is the fitted concentration of half-maximal effect; nearly all actives have a fitted effect of over 55% in size
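Overnight (16 hr) co-exposure of 2,000 cells/well to 5-fluorouridine and compound at 37 °C preceded detection. Luciferase was quantified via ONE-Glo luminescence; loss of signal denotes inhibition.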
TDP1 cell CPT = qHTS for Inhibitors of human tyrosyl-DNA phosphodiesterase 1 (TDP1): qHTS in cells in presence of CPT | chicken DT40 Tdp1-/-;hTDP1 cells + 20 nM CPT, ATP luminescence, 48 h | Potency, µM (series often up to 46.2 µM), for inactives: at the highest dose activity change, negative = growth inhibition, actives largely listed as inhibitors | hit rate 12% among 420,000; note: potency is the fitted concentration of half-maximal effect; nearly all actives have a fitted effect of over 55% in size
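Cell growth measured by CellTiter-Glo luminescence after a minimum 48 h, 37 C compound exposure with 20 nM CPT in Tdp1-knockout DT40 cells stably expressing hTDP1, seeded 400/well; qHTS titration format.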
TDP1 cell noCPT = qHTS for Inhibitors of human tyrosyl-DNA phosphodiesterase 1 (TDP1): qHTS in cells in absence of CPT. AID 686978, 2013. hit rate 15% among 420,000. DT40 Tdp1-/- hTDP1 cells, no CPT, ATP luminescence, 48 h. Potency, µM (titrated, usually from 46.2 µM), without a hit: at the highest dose activity change, negative = growth inhibition, actives largely listed as inhibitors; note: potency is the fitted concentration of half-maximal effect; nearly all actives have a fitted effect of over 55% in size
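Readout: luminescence from CellTiter-Glo after 30 min in the dark at RT. Cells: DT40 Tdp1-/- with stable hTDP1, 400/well. Exposure: compounds alone, ≥48 hr, 37 °C.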
IL1B secr inh = qHTS for Inhibitors of Inflammasome Signaling: IL-1-beta AlphaLISA Primary Screen; hit rate 4.7% among 360,000; AID 743279, 2014; THP-1 LPS/ATP IL-1B secretion, AlphaLISA, 16 h; hits give low values; activity change, % at 57.5 µM; in the data active = activity change below about -50%; inconclusive = mostly about -30% to -49%
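Secreted IL-1B measured by AlphaLISA bead assay after 16 h compound exposure of THP-1 cells; compounds (final up to 57.5 uM) added 1 h before LPS (250 ng/mL) and ATP (1.25 mM) stimulation; lower signal means less secretion.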
TDP1 inh = qHTS Assay for Inhibitors of Tyrosyl-DNA Phosphodiesterase (TDP1). Tyrosyl-DNA phosphodiesterase 1 (Homo sapiens), Q9NUW8. recombinant TDP1, AlphaScreen DNA substrate cleavage. Potency, µM (titrated, usually from 130 µM), inactives show top-dose activity change, negative = inhibition, usual class: inhibitors. hit rate 0.28% among 350,000. AID 485290, 2010; note: potency is the fitted concentration of half-maximal effect; nearly all actives have a fitted effect of over 40% in size
Target sequence (Q9NUW8 whole entry, looked up): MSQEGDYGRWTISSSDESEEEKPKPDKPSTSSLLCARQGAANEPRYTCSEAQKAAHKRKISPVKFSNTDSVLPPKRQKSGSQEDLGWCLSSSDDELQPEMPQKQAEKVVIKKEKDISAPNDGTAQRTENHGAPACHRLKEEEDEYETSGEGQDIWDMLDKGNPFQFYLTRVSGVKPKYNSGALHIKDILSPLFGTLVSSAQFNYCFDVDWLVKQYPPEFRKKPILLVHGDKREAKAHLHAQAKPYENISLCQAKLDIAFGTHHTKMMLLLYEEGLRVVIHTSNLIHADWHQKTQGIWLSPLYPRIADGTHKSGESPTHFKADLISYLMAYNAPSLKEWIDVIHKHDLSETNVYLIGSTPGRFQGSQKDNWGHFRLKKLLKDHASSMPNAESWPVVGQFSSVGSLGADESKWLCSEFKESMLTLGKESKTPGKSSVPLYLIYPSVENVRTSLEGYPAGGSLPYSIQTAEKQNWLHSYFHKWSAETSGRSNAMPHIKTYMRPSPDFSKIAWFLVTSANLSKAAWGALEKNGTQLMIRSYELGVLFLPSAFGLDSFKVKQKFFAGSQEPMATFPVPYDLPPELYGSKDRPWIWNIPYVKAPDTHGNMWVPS
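Compounds were preincubated with Tdp1 (1 nM final) for 15 min at room temperature before substrate (15 nM final) started a 5 min reaction; beads (10 ug/ml final) were then added for 10 min before AlphaScreen detection.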
Giardia killer = Small Molecules that selectively kill Giardia lamblia: qHTS. Giardia lamblia trophozoite viability. activity change, % at 7.66 µM, hits read low. hit rate 0.15% among 340,000. AID 540267, 2011; in the data active = activity change below about -80%; inconclusive = between about -30% and that limit;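 note: parasites exposed to compound for two days anaerobically before the ATP read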
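Compounds were tested on trophozoites seeded at 100 cells/well and held 48 hrs at 37 deg C anaerobically. An ATP-based luminescent kit measured the remaining live cells.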
* = called active by the depositor; [ ] = another dose, or the depositor's remark. Compounds with a hit are over-represented: about 19% of the library has one in this group of screens. Unless noted, calls come from the whole dose curve; as a rule, active = well fitted curve in the direction sought with a large enough effect; inconclusive = small, poorly fitted or top-dose-only effect, or another doubt; inactive = no such curve, though single readings can be large; an effect the other way counts as inactive or inconclusive. % is set by controls: 0 for no effect and ±100 for the full control effect.

How did COc1ccccc1C(=O)Nc1ccccc1N1CCCCC1 do in these assays?
ELG1 DNA repair: inconclusive; TDP1 cell CPT: inconclusive; TDP1 cell noCPT: 18µM*; IL1B secr inh: -28; Giardia killer: -8

How did CN(C)CCCCCCNc1nccc(N2CCN(C)CC2)n1 do in these assays?
TDP1 cell CPT: 10µM*; TDP1 cell noCPT: 20µM*

What do the screens show for `COc1ccccc1NC(=O)CSc1nc2c(oc3ccccc32)c(=O)n1C`?
ELG1 DNA repair: inconclusive; TDP1 cell CPT: inconclusive; TDP1 cell noCPT: inconclusive; IL1B secr inh: 3; TDP1 inh: 1%; Giardia killer: 14

What do the screens show for `CC(C)CN(C(=O)COC(=O)c1cc2c(s1)CCC2)C1CCS(=O)(=O)C1` (centres undefined)?
ELG1 DNA repair: 1%; TDP1 cell CPT: 5%; TDP1 cell noCPT: -9%; IL1B secr inh: -2; TDP1 inh: 13µM*; Giardia killer: -8

How did CC(=O)C(=Cc1cn(-c2ccccc2)nc1-c1ccccc1)C(C)=O do in these assays?
ELG1 DNA repair: 15%; TDP1 cell CPT: 23µM*; TDP1 cell noCPT: inconclusive; IL1B secr inh: -7; TDP1 inh: -3%; Giardia killer: 8

How did CCN1CCCC1CNC(=O)Cn1nc(C)n2nc(-c3ccccc3)cc2c1=O (centres undefined) do in these assays?
ELG1 DNA repair: inconclusive; TDP1 cell CPT: -15%; TDP1 cell noCPT: -12%; IL1B secr inh: -3; TDP1 inh: 0%; Giardia killer: 1

Results for Cc1ccc(-c2noc(CSc3nnc(C)n3-c3ccc(C)c(C)c3)n2)cc1 ?
TDP1 cell CPT: inconclusive; TDP1 cell noCPT: inconclusive; TDP1 inh: 6%

Results for O=C1[C@H](Cc2ccccc2)NCC=CC[C@@H](c2ccc(Cl)cc2)N1Cc1ccccc1 ?
TDP1 cell CPT: inconclusive; TDP1 cell noCPT: 10µM*; IL1B secr inh: inconclusive; Giardia killer: -2

What do the screens show for `CCOc1ccc(C2CC(=O)Nc3c2c(=O)nc(SCc2ccccc2C)n3C)cc1OC` (centres undefined)?
TDP1 cell CPT: 9.2µM*; TDP1 cell noCPT: 5.8µM*; TDP1 inh: 5%

How did C=CCOC(=O)C1=C(C)OC(N)=C(C#N)C1c1c(C)nn(-c2ccccc2)c1Cl (centres undefined) do in these assays?
ELG1 DNA repair: 1%; TDP1 cell CPT: inconclusive; TDP1 cell noCPT: 9.2µM*; IL1B secr inh: -13; TDP1 inh: 6%; Giardia killer: 2

How did COC(=O)c1ccc(/C=C/C(=O)OCC(=O)c2ccc[nH]2)cc1 do in these assays?
ELG1 DNA repair: 19%; TDP1 cell CPT: 0%; TDP1 cell noCPT: -1%; IL1B secr inh: -1; TDP1 inh: -2%; Giardia killer: 8

What do the screens show for `CCC(=O)Nc1ccc2c(c1)Cc1cc([N+](=O)[O-])ccc1-2`?
TDP1 cell CPT: inconclusive; TDP1 cell noCPT: 6.5µM*; IL1B secr inh: -5; Giardia killer: -8

What do the screens show for `CCS(=O)(=O)c1cc([N+](=O)[O-])c(Sc2ccccc2NC(C)=O)s1`?
ELG1 DNA repair: inconclusive; TDP1 cell CPT: 3.3µM*; TDP1 cell noCPT: 5.2µM*; IL1B secr inh: -18; TDP1 inh: 9%; Giardia killer: 18

How did COc1ccc(OC)c2c1cc(C(=O)N[C@H](C(=O)N1CCC(C(=O)O)CC1)C(C)C)n2C do in these assays?
ELG1 DNA repair: 5%; TDP1 cell CPT: 1%; TDP1 cell noCPT: -5%; IL1B secr inh: 14; Giardia killer: -2

How did COC(=O)c1ccccc1NC(=O)Cn1cnc2c(cnn2-c2ccccc2)c1=O do in these assays?
ELG1 DNA repair: -4%; TDP1 cell CPT: 7%; TDP1 cell noCPT: -15%; IL1B secr inh: 17; TDP1 inh: 2%; Giardia killer: -7

What do the screens show for `O=C(COc1ccc(Br)cc1)NCC1COc2ccccc2O1` (centres undefined)?
ELG1 DNA repair: inconclusive; TDP1 cell CPT: -10%; TDP1 cell noCPT: inconclusive; IL1B secr inh: -20; TDP1 inh: -5%; Giardia killer: -10

Results for COc1cc(-c2nc3ccccn3c2NCc2ccccc2)ccc1SC1CCCCC1 ?
ELG1 DNA repair: inconclusive; TDP1 cell CPT: 26µM*; TDP1 cell noCPT: inconclusive; IL1B secr inh: -29; Giardia killer: 1

Results for COc1ccc(/C=C(\C#N)c2nc(-c3cc4c(ccc5ccccc54)oc3=O)cs2)cc1O ?
TDP1 cell CPT: 2.9µM*; TDP1 cell noCPT: 3.3µM*; TDP1 inh: -1%[12.3 µM]; Giardia killer: -14

What do the screens show for `CCn1c(-c2cccnc2)nc2cc(NC(=O)COC)cc(C(=O)N3CCOc4ccccc4C3)c21`?
TDP1 cell CPT: 2%; TDP1 cell noCPT: -12%

What do the screens show for `COc1ccc(CN2CCC(=O)N([C@H](CO)CC(C)C)CC2)cc1`?
ELG1 DNA repair: 8%; TDP1 cell CPT: inconclusive; TDP1 cell noCPT: inconclusive; IL1B secr inh: 9; Giardia killer: -5

What do the screens show for `CCCCCc1cc(=O)oc2c(C(CCN3CCCC(C)C3)c3ccc4c(c3)OCO4)c(OC)cc(OC)c12` (centres undefined)?
ELG1 DNA repair: inconclusive; TDP1 cell CPT: inconclusive; TDP1 cell noCPT: inconclusive; IL1B secr inh: -54*; Giardia killer: -14

Results for Cc1nc2c3cc(F)ccc3n(Cc3ccccc3F)c2s1 ?
ELG1 DNA repair: inconclusive; TDP1 cell CPT: 7.3µM*; TDP1 cell noCPT: inconclusive; IL1B secr inh: 8; TDP1 inh: 5%; Giardia killer: 2

How did COc1ccc(-c2nc(CCNC(=O)c3cccs3)cs2)cc1OC do in these assays?
TDP1 cell CPT: inconclusive; TDP1 cell noCPT: 21µM*; TDP1 inh: 5%

What do the screens show for `Cc1cc(NC(=O)CSc2nc3sc(C)c(C)c3c(=O)n2C2CCCC2)no1`?
ELG1 DNA repair: inconclusive; TDP1 cell CPT: 9.2µM*; TDP1 cell noCPT: -29%; IL1B secr inh: -4; TDP1 inh: -2%; Giardia killer: -1

Results for CCOC(=O)c1cc(CC)sc1NC(=O)c1cc(OC)c(OC)c(OC)c1 ?
ELG1 DNA repair: inconclusive; TDP1 cell CPT: inconclusive; TDP1 cell noCPT: 18µM*; IL1B secr inh: -16; TDP1 inh: 0%; Giardia killer: inconclusive
